Source: PubChem BioAssay (Tox21)
Unmarked numbers belong to inactive results. Records with an inconclusive call do not appear. Active and inactive are the calls of the source. The call rests on the fitted dose curve.

target: Muscarinic acetylcholine receptor M1 (Homo sapiens) (UniProt P11229); assay: Cholinergic receptor muscarinic 1 (CHRM1) small molecule antagonists, cell-based qHTS assay (AID 1963588); details: CHRM1-CHO antagonist mode, calcium flux fluorescence; series mostly up to 61.5 µM; activity, negative = inhibition: at the top concentration; further: nearly all actives have a fitted effect of over 40% in size
Sequence (P11229 whole entry, looked up): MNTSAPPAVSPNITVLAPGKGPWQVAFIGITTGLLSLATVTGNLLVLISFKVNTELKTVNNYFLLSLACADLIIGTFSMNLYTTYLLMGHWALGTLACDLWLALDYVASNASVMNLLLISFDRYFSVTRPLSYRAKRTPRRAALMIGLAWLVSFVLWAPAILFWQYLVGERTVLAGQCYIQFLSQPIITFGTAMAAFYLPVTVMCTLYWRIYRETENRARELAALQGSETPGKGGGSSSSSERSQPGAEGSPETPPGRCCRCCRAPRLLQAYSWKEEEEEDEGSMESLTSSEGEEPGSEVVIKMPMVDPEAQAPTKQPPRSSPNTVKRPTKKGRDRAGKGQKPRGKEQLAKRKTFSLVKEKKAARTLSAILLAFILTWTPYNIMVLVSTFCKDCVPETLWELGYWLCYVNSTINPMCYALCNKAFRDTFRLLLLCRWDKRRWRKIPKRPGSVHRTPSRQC
How it was run: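 Compounds were tested at 15 concentrations in three independent runs. Dye-loaded CHRM1-CHO cells were exposed 5 min at room temperature before stimulation by acetylcholine added at 50nM. Intracellular calcium was read kinetically on FDSS for 3 min.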
On the % scale 0 is the no-effect control and ±100 the full control effect.

Row | SMILES | activity, negative = inhibition
1 | C=COC(C)=O | -4.54%
2 | CCCCCl | 2%
3 | CCOC(=O)OC1=C(c2cc(C)ccc2C)C(=O)NC12CCC(OC)CC2 (stereo not drawn) | 21.2%
4 | NNCCO | 1.57%
5 | O=CC(Br)(Br)Br | -4.82%
6 | Nc1c(Br)cc(Br)c2c1C(=O)c1ccccc1C2=O | -4.93% [at 12.6 µM]
7 | O=S(=O)(Cl)c1ccccc1 | 1.83%
8 | O=Cc1ccc2c(c1)OCO2 | 22.8%
9 | CCN(CC)C(=S)[S-].CCN(CC)C(=S)[S-].[Zn+2] | -13%
10 | CC(Oc1cccc(Cl)c1)C(=O)O (stereo not drawn) | 1.97%
11 | CCCSP(=S)(OCC)Oc1ccc(Cl)cc1Cl (stereo not drawn) | -3.55%
12 | CC(C)(C)c1cc([N+](=O)[O-])cc([N+](=O)[O-])c1O | -5.43%
13 | Cc1cnc2c(C(=O)O)c(Cl)ccc2c1 | -7.17%
14 | CC(C)C(=O)Cl | -7.36%
15 | CCOc1ccc(C(C)(C)COCc2cccc(Oc3ccccc3)c2)cc1 | 19.2%
16 | O=[Se]=O | -7.8% [at 28.3 µM]

Row | SMILES | activity, negative = inhibition
17 | CCOCn1c(-c2ccc(Cl)cc2)c(C#N)c(Br)c1C(F)(F)F | -21.3%
18 | O=C(N[C@H]1N=C(c2ccccc2F)c2cccc3c2N(CC3)C1=O)c1cc2ccccc2[nH]1 | 10.5% [at 28.3 µM]
19 | N#Cc1cc(I)c(O)c(I)c1 | 7.7%
20 | CCC1(C2=NCCN2)Cc2ccccc2O1 (stereo not drawn) | 2.78% [at 28.3 µM]
21 | ClSC(Cl)(Cl)Cl | 11%
22 | CCOP(=S)(OCC)Oc1cc(C)nc(N(CC)CC)n1 | -1.51%
23 | Nc1ccc2c(c1)Cc1ccccc1-2 | 8.91%
24 | C[C@@H]1CC2=CC(=O)CC[C@@H]2[C@H]2CC[C@@]3(C)[C@@H](CC[C@]3(C)O)[C@@H]21 | 9.55% [at 28.3 µM]
25 | COC(=O)c1ccccc1S(=O)(=O)NC(=O)N(C)c1nc(C)nc(OC)n1 | -16.9%
26 | CC(Cc1ccccc1)NCc1ccccc1Cl (stereo not drawn) | 3.01% [at 28.3 µM]
27 | CC(C)(C)c1ccc(CSc2cnn(C(C)(C)C)c(=O)c2Cl)cc1 | 1.26%
28 | CNN | -15.3%
29 | C=C1C[C@@H]2[C@H](CC[C@]3(C)C(=O)CC[C@@H]23)[C@@]2(C)C=CC(=O)C=C12 | 20.5% [at 28.3 µM]
30 | C=CCOC(C)=O | 14.1%
31 | Cc1ccc(-c2c(Cl)nc(C#N)n2S(=O)(=O)N(C)C)cc1 | 7.68%

target: Muscarinic acetylcholine receptor M1 (Homo sapiens) (UniProt P11229); assay: Cholinergic receptor muscarinic 1 (CHRM1) small molecule agonists, cell-based qHTS assay (AID 1963589); details: CHRM1-CHO cells, agonist mode, calcium flux fluorescence; series mostly up to 76.8 µM; activation: at the top concentration; further: nearly all actives have a fitted effect of over 35% in size; further: potency means the concentration at half of the fitted maximal effect
How it was run: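 Homogeneous fluorescence calcium flux, agonist mode. Human M1-expressing CHO cells; compound dosed at 15 concentrations, three independent runs; signal sampled every 1 sec.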

Row | SMILES | activation | Potency
32 | CCCCCl | 0.0222% | –
33 | OC(c1ccc(F)cc1)(c1cncnc1)c1ccccc1Cl (stereo not drawn) | -1.14% | –
34 | CCOC(=O)OC1=C(c2cc(C)ccc2C)C(=O)NC12CCC(OC)CC2 (stereo not drawn) | -0.862% | –
35 | C[N+]1(C)[C@@H]2CC[C@H]1CC(OC(=O)C(CO)c1ccccc1)C2 (stereo partly drawn) | -0.0372% [at 35.3 µM] | –
36 | O=CC(Br)(Br)Br | 1.09% | –
37 | Nc1c(Br)cc(Br)c2c1C(=O)c1ccccc1C2=O | -0.118% [at 15.8 µM] | –
38 | O=S(=O)(Cl)c1ccccc1 | 0.113% | –
39 | Cc1nnc2n1-c1sc(CCC(=O)N3CCOCC3)cc1C(c1ccccc1Cl)=NC2 | 0.0041% [at 35.3 µM] | –
40 | O=Cc1ccc2c(c1)OCO2 | 0.0404% | –
41 | CCN(CC)C(=S)[S-].CCN(CC)C(=S)[S-].[Zn+2] | – | 13.7 µM (active)
42 | CC(Oc1cccc(Cl)c1)C(=O)O (stereo not drawn) | 0.0563% | –
43 | N#CC(CCc1ccc(Cl)cc1)(Cn1cncn1)c1ccccc1 (stereo not drawn) | 5.67% | –
44 | CCCSP(=S)(OCC)Oc1ccc(Cl)cc1Cl (stereo not drawn) | -0.121% | –
45 | Cc1cnc2c(C(=O)O)c(Cl)ccc2c1 | 8.43% | –
46 | CC(C)C(=O)Cl | 0.108% | –
47 | CN(C)c1ccc(N)cc1 | -0.415% | –

Row | SMILES | activation | Potency
48 | CCOc1ccc(C(C)(C)COCc2cccc(Oc3ccccc3)c2)cc1 | -0.531% | –
49 | O=[Se]=O | 0.0511% [at 35.3 µM] | –
50 | CCOCn1c(-c2ccc(Cl)cc2)c(C#N)c(Br)c1C(F)(F)F | 2.69% | –
51 | O=C(N[C@H]1N=C(c2ccccc2F)c2cccc3c2N(CC3)C1=O)c1cc2ccccc2[nH]1 | -0.372% [at 35.3 µM] | –
52 | CCC1(C2=NCCN2)Cc2ccccc2O1 (stereo not drawn) | -0.265% [at 35.3 µM] | –
53 | CCOP(=S)(OCC)Oc1cc(C)nc(N(CC)CC)n1 | 3.39% | –
54 | Nc1ccc2c(c1)Cc1ccccc1-2 | -0.744% | –
55 | C[C@@H]1CC2=CC(=O)CC[C@@H]2[C@H]2CC[C@@]3(C)[C@@H](CC[C@]3(C)O)[C@@H]21 | 0.0868% [at 35.3 µM] | –
56 | COC(=O)c1ccccc1S(=O)(=O)NC(=O)N(C)c1nc(C)nc(OC)n1 | 0.0102% | –
57 | CC(Cc1ccccc1)NCc1ccccc1Cl (stereo not drawn) | 0.036% [at 35.3 µM] | –
58 | CC(C)(C)c1ccc(CSc2cnn(C(C)(C)C)c(=O)c2Cl)cc1 | 2.91% | –
59 | CNN | 14.2% | –
60 | C=C1C[C@@H]2[C@H](CC[C@]3(C)C(=O)CC[C@@H]23)[C@@]2(C)C=CC(=O)C=C12 | -0.0548% [at 35.3 µM] | –
61 | C=CCOC(C)=O | -1.08% | –
62 | Cc1ccc(-c2c(Cl)nc(C#N)n2S(=O)(=O)N(C)C)cc1 | 1.42% | –
63 | FC(F)OC(F)(F)C(F)Cl (stereo not drawn) | 0.0877% | –

system: not listed separately; assay: cAMP Responsive Elements (CRE) small molecule agonists, cell-based qHTS assay (AID 1963590); details: CRE-bla HEK293T, beta-lactamase FRET ratio, 3 h; series mostly up to 92.4 µM; activation: at the top concentration
How it was run: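 HEK 293T cells stably bearing CRE-bla were plated at 2,000 cells per well and rested 18 h. Compounds, positive controls or DMSO were added for 3 h at 37 C. LiveBLAzer B/G substrate was then loaded for 2 h at room temperature.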

Row | SMILES | activation
64 | C=COC(C)=O | 0.753%
65 | CCCCCl | 2.99%
66 | OC(c1ccc(F)cc1)(c1cncnc1)c1ccccc1Cl (stereo not drawn) | 5.46%
67 | C[N+]1(C)[C@@H]2CC[C@H]1CC(OC(=O)C(CO)c1ccccc1)C2 (stereo partly drawn) | -0.283% [at 42.5 µM]
68 | O=CC(Br)(Br)Br | -1.51%
69 | Nc1c(Br)cc(Br)c2c1C(=O)c1ccccc1C2=O | -1.39% [at 19 µM]
70 | O=S(=O)(Cl)c1ccccc1 | -0.109%
71 | O=Cc1ccc2c(c1)OCO2 | 0.281%
72 | CCCSP(=S)(OCC)Oc1ccc(Cl)cc1Cl (stereo not drawn) | 3.11%
73 | CCC(CC)(CNC(=O)CCCO)c1cccc(OC)c1 | -1.27% [at 42.5 µM]
74 | CC[C@@H](CO)NC(=O)[C@@H]1C=C2c3cccc4[nH]cc(c34)C[C@H]2N(C)C1 | 2.79% [at 42.5 µM]
75 | CC(C)C(=O)Cl | -0.0363%
76 | CCOc1ccc(C(C)(C)COCc2cccc(Oc3ccccc3)c2)cc1 | 0.111%
77 | O=C(N[C@H]1N=C(c2ccccc2F)c2cccc3c2N(CC3)C1=O)c1cc2ccccc2[nH]1 | 3.07% [at 42.5 µM]
78 | CCC1(C2=NCCN2)Cc2ccccc2O1 (stereo not drawn) | -0.145% [at 42.5 µM]
79 | ClSC(Cl)(Cl)Cl | 0.0238%
80 | COC(=O)c1ccccc1S(=O)(=O)NC(=O)N(C)c1nc(C)nc(OC)n1 | -0.165%
81 | CC(Cc1ccccc1)NCc1ccccc1Cl (stereo not drawn) | -0.386% [at 42.5 µM]
82 | CNN | -0.497%
83 | FC(F)OC(F)(F)C(F)Cl (stereo not drawn) | -0.177%
